Reference: PubChem BioAssay (NCATS)
Several values for one entry are separate records, joined by “and”; a condition that tells them apart may be missing. Equal entries are not always repeated. Results filed as inconclusive are left out. Activity calls are given as the source filed them. Calls follow the shape of the dose curve; as a rule, active = well fitted inhibition curve with a large enough effect; inconclusive = small, poorly fitted or top-dose-only effect; inactive = flat fitted curve, though single readings scatter.

What was measured:
[1] = system: CRL-7250; experiment: Cytotoxic Profiling of Annotated Libraries Using Quantitative High-Throughput Screening (AID 1296008); details: Five cell lines viability, CellTiter-Glo ATP luminescence, 48-72 h; max response: active compounds read low; also: potency is read from the fitted curve at half-maximal effect; as to max response: % is scaled to controls: 0 for no effect and ±100 for the full control effect
Summary of the method: (§1)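 Compounds were pin-transferred onto cells and incubated 48 or 72 hr at 37 degree Celsius, 95% humidity. CellTiter-Glo was added, plates sat 10 min at room temperature, then ATP-coupled luminescence was imaged as the viability read-out.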

[2] = system: HEK293; experiment: as above; details: Five cell lines viability, CellTiter-Glo ATP luminescence, 48-72 h; max response: active compounds read low
Summary of the method: as §1

[3] = system: HaCat; experiment: as above; details: Five cell lines viability, CellTiter-Glo ATP luminescence, 48-72 h; max response: active compounds read low
Summary of the method: as §1

[4] = system: NIH3T3; experiment: as above; details: Five cell lines viability, CellTiter-Glo ATP luminescence, 48-72 h; max response: active compounds read low
Summary of the method: as §1

[5] = system: TAB165; experiment: qHTS profiling for inhibitors of Plasmodium falciparum proliferation (AID 504749); also: potency is read from the fitted curve at half-maximal effect; details: P. falciparum in erythrocytes, SYBR Green DNA, 72 h; series mostly up to 28.7 µM
Summary of the method: (§2)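 Quantitative HTS: compounds pinned into medium, infected erythrocytes added (0.3% parasitemia, 2.5% hematocrit), 72 h culture at 37 C under 5% CO2. Saponin/Triton lysis with SYBR Green I, overnight RT, then fluorescence read.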

[6] = system: W2; experiment: as above; details: P. falciparum in erythrocytes, SYBR Green DNA, 72 h; series mostly up to 28.7 µM
Summary of the method: as §2

[7] = system: KB-3-1; experiment: Cytotoxic Profiling of Annotated Libraries Using Quantitative High-Throughput Screening (AID 1296008); details: Five cell lines viability, CellTiter-Glo ATP luminescence, 48-72 h; max response: active compounds read low; also: potency is read from the fitted curve at half-maximal effect; as to max response: % is scaled to controls: 0 for no effect and ±100 for the full control effect
Summary of the method: as §1

[8] = system: HEK293T; experiment: qHTS assay to identify novel small-molecules to repurpose for Merkel cell carcinoma treatment (AID 1296009); details: MCC and control cell lines, CellTiter-Glo viability, 72 h; at 44.8 µM (top of the series)
Summary of the method: (§3)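 Viability readout: ATP luminescence (CellTiter-Glo) after 72 hr drug exposure at 37 degree celsius. Dose-response format was 8 points for NPC and 11 points for MIPE; data normalized to in-plate controls.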

[9] = system: CRL-7250; experiment: as above; details: MCC and control cell lines, CellTiter-Glo viability, 72 h; at 44.8 µM (top of the series) unless noted
Summary of the method: as §3

[10] = system: HACAT; experiment: as above; details: MCC and control cell lines, CellTiter-Glo viability, 72 h; at 44.8 µM (top of the series) unless noted
Summary of the method: as §3
Also: nearly all actives have a fitted effect of over 60% in size.

Sc1ccccc1Cl
inactive: max response [1] 1.34% | max response [2] -0.79% | max response [3] -3.98% | max response [4] 2.05%

CCCCCCCCC(=O)NCc1ccc(O)c(OC)c1
inactive: Potency [5] | Potency [6] | max response [1] -16.7% | max response [2] -94.9% | max response [3] -25.6% | max response [7] -3.93% | max response [4] -70.4%

CC(CC(C(N)=O)(c1ccccc1)c1ccccc1)N(C)C (configuration not stated)
inactive: max response [1] -1.58% | outcome [2] | max response [3] -10.9% | outcome [4] | outcome [8]

CN1C(=O)[C@@H](NC(=O)c2cc3ccccc3[nH]2)N=C(c2ccccc2)c2ccccc21
active: Potency [5] 10 µM | Potency [6] 7.57 µM | Potency [2] 11.9 µM
inactive: max response [1] -23.4% | max response [7] 1.71%

COP(=O)(OC)OC=C(Cl)Cl
inactive: Potency [5] | outcome [1] | max response [2] -1.59% | max response [3] -7.81% | outcome [4]
active: Potency [6] 10.7 µM

O=c1[nH]c2cc(Cl)ccc2n1C1CCNCC1
inactive: outcome [1] | max response [2] -8.77% | outcome [3] | outcome [4] | outcome [9] | outcome [10]

CNC(C)Cc1ccc2c(c1)OCO2 (configuration not stated)
inactive: max response [1] 4.98% | max response [3] -2.61% | max response [7] -21.8% | max response [4] 0.465%

CCC1(c2cnc[nH]2)Cc2ccccc2C1
inactive: max response [1] -7.94% | max response [2] -9.84% | max response [7] -12.7% and -2.33% | outcome [4]

CC(C)NCC(O)c1ccc(N)c(C#N)c1 (configuration not stated)
inactive: Potency [5] | Potency [6] | max response [1] 3.52% | outcome [2] | max response [3] -0.104% | max response [7] -10.3% | max response [4] 2.77% | outcome [8]

COc1cc(CC#N)cc(OC)c1OC
inactive: max response [1] -2.26% | max response [2] -3.74% | outcome [3] | max response [4] -3.69% | outcome [10]

Cc1nnc2n1-c1sc(CCC(=O)N3CCOCC3)cc1C(c1ccccc1Cl)=NC2
inactive: outcome [1] | outcome [2] | max response [7] -14.1% and 0.342% | max response [4] 2.45% | outcome [9] | outcome [8]

CCNc1nc(Cl)nc(NCC)n1
inactive: Potency [5] | Potency [6] | max response [1] -9.95% | max response [2] 1.01% | max response [7] -15.4% | max response [4] -12.6%

Cc1nc2ccccc2c(=O)n1-c1ccccc1Cl
inactive: max response [1] -16.7% | max response [3] -9.75% | max response [7] -1.49%

O=C(CCCCl)c1ccc(F)cc1
inactive: max response [1] 0.989% | outcome [2] | max response [3] 4.12% | max response [4] -0.659% | outcome [8]

C[C@H](CN1CCOCC1)C(C(=O)N1CCCC1)(c1ccccc1)c1ccccc1
inactive: max response [1] -21.1% | max response [3] -13.3% | max response [7] 1.9% | max response [4] -7.32%

CCOC(=O)C(c1c(O)c2ccccc2oc1=O)c1c(O)c2ccccc2oc1=O
inactive: max response [1] -6.62% | outcome [2] | outcome [3] | outcome [4] | outcome [10] | outcome [8]

CCc1ccc(C2CCNCC2)cc1
inactive: outcome [1] | max response [2] -21.3% | outcome [3] | max response [4] 1.66% | outcome [9] | outcome [10]

C[N+](C)(C)CCOC(=O)C(O)(c1ccccc1)c1ccccc1
inactive: Potency [5] | Potency [6] | max response [1] 1.11% | max response [2] -0.686% | max response [3] 1.68% | max response [7] -1.19% | max response [4] 2.06%

CCN(Cc1ccc(Cl)nc1)/C(=C/[N+](=O)[O-])NC
inactive: Potency [5] | max response [1] -14.2% | outcome [2] | outcome [3] | max response [4] 3.9% | outcome [10] | outcome [8]

Nc1ccccc1C(=O)OCC(O)CO (configuration not stated)
inactive: max response [1] 1.8% | outcome [2] | max response [4] -1.39% | outcome [8]

CCOC(=O)C1(c2ccccc2)CCN(CCc2ccc(N)cc2)CC1
inactive: max response [1] -7.28% | max response [2] -24.8% | max response [3] -21.6% | max response [4] 2.24%

CCC(OC(C)=O)C(CC(C)NC)(c1ccccc1)c1ccccc1 (configuration not stated)
inactive: max response [7] -22.1%
active: Potency [1] 43.7 µM | Potency [3] 27.6 µM

O=C(N[C@@H]1N=C(c2ccccc2F)c2cccc3c2N(CC3)C1=O)c1cc2ccccc2[nH]1
active: Potency [4] 4.32 µM
inactive: max response [1] -34.1% | max response [3] -2.29% | max response [7] -13.9%

c1cc2c(c(N3CCNCC3)c1)OCCO2
inactive: Potency [5] | Potency [6] | max response [1] -0.883% | max response [2] -10.2% | outcome [3] | max response [7] -5.14% | max response [4] 1.17% | outcome [10]
